hcDAF12 agonist: H. contortus DAF-12 nuclear receptor activators, primary screen, cell-based, luminescence, HEK293, lit1-tk-luc reporter | HEK293 hcDAF-12 lit1-tk-luc reporter; 0% DMSO, 100% Δ7-dafachronic acid | activation, % at 6.8 µM | 370,000 tested, 1.4% active | AID 652067, 2013;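 active = activation above the mean of all tested compounds plus 3 SD, cut at about 5.5% in these data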;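 note: 100% = response to 3 µM Δ7-dafachronic acid high control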
ssDAF-12 act: S. stercoralis DAF-12 nuclear receptor activators, primary screen, cell-based, luminescence, HEK293, GRIP1 co-expression, lit1-tk-luc; Nuclear hormone receptor DAF-12 (Strongyloides stercoralis); HEK293 ssDAF-12/GRIP1 lit1-tk-luc reporter; % of 3 µM dafachronic acid response; activation, % at 6.8 µM; 370,000 tested, 1% active;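 active = activation above the mean over all tested compounds plus 3 SD, cut at about 0.9% in these data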;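 note: 0% = DMSO-only wells and 100% = 3 µM delta7-dafachronic acid wells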
SMARCA2 act: SMARCA2 (BRM) function activators, primary screen, cell-based, luminescence, high throughput; AID 652017, 2013; activation, % at 9.1 µM; MG213 cells, MMTV-luciferase reporter, dexamethasone, overnight; 370,000 tested, 1% active; in the data active = activation above about 7.8%;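 note: 0% = vehicle wells and 100% = reference activator wells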
DAX1 inh-1: DAX1 (NR0B1) inhibitors on StAR promoter, primary screen, cell-based, luminescence, SF-1 (NR5A1), full-length DAX-1 | AID 652010, 2013 | 370,000 tested, 1.1% active | inhibition, % at 6.8 µM | HEK293T StAR-luciferase reporter, SF-1/DAX-1 repression relief;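 active = inhibition above the mean over all tested compounds plus 3 SD, cut at about 3.6% in these data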;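 note: 0% = DAX-1 cells with DMSO and 100% = cells lacking DAX-1 with DMSO; higher inhibition means more luminescence from relief of DAX-1 repression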
hgDAF12 agonist: H. glycines DAF-12 receptor agonists, primary screen, cell-based, luminescence, HEK293, GAL4 fusion, UAS-luciferase | Nuclear hormone receptor DAF-12 (Heterodera glycines), GAL4 fusion | HEK293 GAL4-hgDAF12 UAS-luciferase reporter, agonist luminescence; normalized to butyrate control | activation, % at 6.8 µM | 370,000 tested, 1.8% active;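 active = activation above a cutoff set at the mean of all screened compounds plus 3 SD, cut at about 10% in these data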;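 note: 0% = DMSO wells and 100% = sodium butyrate wells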
DAX1 inh-2: DAX1 (NR0B1) inhibitors, primary screen, cell-based, HEK293, Gal4-DAX1, luciferase luminescence. Nuclear receptor subfamily 0 group B member 1 (Homo sapiens), P51843. 340,000 tested, 0.99% active. HEK293 Gal4-DAX1 luciferase reporter. AID 504766, 2011. inhibition, % at 6.75 µM;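 active = inhibition above the mean over all tested compounds plus 3 SD, cut at about 4.2% in these data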;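 note: 0% = DAX1-transfected cells with DMSO and 100% = empty-vector control cells with DMSO; inhibition shows as a rise in luminescence from relieved DAX1 repression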
Target sequence (P51843 207-470 limits assumed): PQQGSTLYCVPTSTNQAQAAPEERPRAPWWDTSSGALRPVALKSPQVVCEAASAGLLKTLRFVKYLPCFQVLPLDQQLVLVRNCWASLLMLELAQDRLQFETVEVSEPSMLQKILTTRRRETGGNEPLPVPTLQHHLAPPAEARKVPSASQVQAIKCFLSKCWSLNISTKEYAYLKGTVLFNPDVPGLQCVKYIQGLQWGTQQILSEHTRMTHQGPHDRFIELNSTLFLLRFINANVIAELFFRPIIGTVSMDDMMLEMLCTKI
SMARCA2 conf: SMARCA2 (BRM) function activators, confirmation, cell-based, luminescence, triplicate. MG213 cells, MMTV-luciferase with dexamethasone, overnight; MG213 cells expressing E1A, Rb sequestered; DMSO wells 0%, reference activator 100%. shares compounds with SMARCA2 act. 3,500 tested, 30% active. AID 652260, 2013. activation, % at 9.1 µM;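 active = activation above its plate's cutoff, the mean activation of tested wells plus 3 SD, cut at about 7.9% in these data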
VP16 Luc act: GAL4-VP16 luciferase reporter activation, counter-screen for SMARCA2 (BRM) activator project, cell-based, pG5luc, luminescence, high throughput | shares compounds with SMARCA2 act | HEK293 GAL4-VP16 pG5luc reporter; scaled: DMSO wells 0%, SAHA wells 100% | activation, % at 9.1 µM | 3,500 tested, 41% active;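 active = activation above the solvent-only control well mean plus 3 SD, averaged across control plates, cut at about 5.2% in these data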
* hit, by the source's call. In the library only some 4.8% were active in any assay of this set; here they are far more common.

What do the screens show for `O=c1[nH]sc2cc(F)ccc12`?
hcDAF12 agonist: 0; ssDAF-12 act: -2; SMARCA2 act: 13*; DAX1 inh-1: -1; hgDAF12 agonist: -1; DAX1 inh-2: -1; SMARCA2 conf: 11*; VP16 Luc act: 0

Results for CN(C)C(=S)SSC(=S)N(C)C ?
hcDAF12 agonist: -2; ssDAF-12 act: -2; SMARCA2 act: 15*; DAX1 inh-1: -1; hgDAF12 agonist: -5; DAX1 inh-2: 0; SMARCA2 conf: -15; VP16 Luc act: 16*

What do the screens show for `O=C(NC1CN2CCC1CC2)c1cc(-c2ccc(Cl)cc2)nc2ccccc12` (stereo not given)?
hcDAF12 agonist: 4; ssDAF-12 act: -1; SMARCA2 act: 11*; DAX1 inh-1: 4; hgDAF12 agonist: 2; SMARCA2 conf: 2; VP16 Luc act: 2

How did O=C(O)C(Br)Br do in these assays?
hcDAF12 agonist: 1; ssDAF-12 act: 0; SMARCA2 act: -2; DAX1 inh-1: 1; hgDAF12 agonist: 4

How did COc1cc2c3cc1Oc1c(OC)c(OC)cc4c1[C@H](Cc1ccc(cc1)Oc1cc(ccc1O)C[C@H]3N(C)CC2)N(C)CC4 do in these assays?
hcDAF12 agonist: 1; ssDAF-12 act: -1; SMARCA2 act: 7; DAX1 inh-1: 1; hgDAF12 agonist: 0; DAX1 inh-2: 2

How did CCCC(=O)N1c2ccc(Cl)cc2C(c2ccccc2)=NCC1C(=O)NC(C)(C)C (stereo not given) do in these assays?
hcDAF12 agonist: 2; ssDAF-12 act: -1; SMARCA2 act: 0; DAX1 inh-1: 1; hgDAF12 agonist: -1

How did COc1cccc(-n2c(CN3CCOCC3)nc3ccc([N+](=O)[O-])cc3c2=O)c1 do in these assays?
hcDAF12 agonist: 3; ssDAF-12 act: -1; SMARCA2 act: 11*; DAX1 inh-1: -1; hgDAF12 agonist: -3; DAX1 inh-2: -2; SMARCA2 conf: 5; VP16 Luc act: 1

What do the screens show for `COc1cc2c3cc1Oc1cc(ccc1O)C[C@@H]1c4c(cc(OC)c(O)c4Oc4ccc(cc4)C[C@H]3N(C)CC2)CCN1C`?
hcDAF12 agonist: 2; ssDAF-12 act: 0; SMARCA2 act: 10*; DAX1 inh-1: 4.5*; hgDAF12 agonist: -3; DAX1 inh-2: 1; SMARCA2 conf: 16*; VP16 Luc act: 1

What do the screens show for `C=CCCC[C@@H]1OC(=O)CNC(=O)C([C@@H](C)CC)NC(=O)[C@@H]2CCCN2C(=O)C([C@@H](C)CC)OC(=O)[C@H](Cc2ccccc2)N(C)C(=O)[C@H](C(C)C)NC(=O)C1(C)C` (stereo not given in full)?
hcDAF12 agonist: -1; ssDAF-12 act: -1; SMARCA2 act: -4; DAX1 inh-1: 0; hgDAF12 agonist: -2

How did Cc1cccc(C)c1-n1nnnc1C(c1cccc2ccccc12)N1CCC2(CC1)C(=O)NCN2c1ccccc1 (stereo not given) do in these assays?
hcDAF12 agonist: -1; ssDAF-12 act: 0; SMARCA2 act: 1; DAX1 inh-1: 1; hgDAF12 agonist: 1

How did CCC1CCCCN1CC(=O)c1ccc(OC(F)F)cc1 (stereo not given) do in these assays?
hcDAF12 agonist: 1; ssDAF-12 act: -1; SMARCA2 act: 14*; DAX1 inh-1: 0; hgDAF12 agonist: 2; DAX1 inh-2: 0; SMARCA2 conf: -4; VP16 Luc act: 1

What do the screens show for `C[C@@H]1CNCCN1c1ccc(N2CC[C@@H](O)C2)c(C#N)c1`?
hcDAF12 agonist: -2; ssDAF-12 act: -1; SMARCA2 act: 4; DAX1 inh-1: 1; hgDAF12 agonist: 4

How did CC(=O)Nc1ccc(S(=O)(=O)N2Cc3cnnn3-c3ccccc3C2C#N)cc1 (stereo not given) do in these assays?
hcDAF12 agonist: 0; ssDAF-12 act: -1; SMARCA2 act: 9.7*; DAX1 inh-1: 3.7*; hgDAF12 agonist: 2; DAX1 inh-2: -1; SMARCA2 conf: -1; VP16 Luc act: 1

Results for CCOC(=O)[C@]12Cc3c(cc(OC)c(OC)c3OC)[C@H]1N(C1CCCCC1)C(=O)c1ccccc12 ?
hcDAF12 agonist: -2; ssDAF-12 act: -2; SMARCA2 act: -9; DAX1 inh-1: -4; hgDAF12 agonist: -11

How did COc1ccc(N2C(=O)CC(N3CC=C(c4ccccc4)CC3)C2=O)cc1 (stereo not given) do in these assays?
hcDAF12 agonist: -2; ssDAF-12 act: -2; SMARCA2 act: 11*; DAX1 inh-1: 1; hgDAF12 agonist: 4; DAX1 inh-2: 1; SMARCA2 conf: -1; VP16 Luc act: 1

Results for O=C(NCCN1CCC2(CC1)C(=O)NCN2c1ccccc1)c1cccnc1Cl ?
hcDAF12 agonist: -1; ssDAF-12 act: 0; SMARCA2 act: -1; DAX1 inh-1: 0; hgDAF12 agonist: -2

How did CN(C(=O)Oc1cccc2ccccc12)C1C=CCC1 (stereo not given) do in these assays?
hcDAF12 agonist: 2; ssDAF-12 act: 0; SMARCA2 act: 9.9*; DAX1 inh-1: 0; hgDAF12 agonist: 7; DAX1 inh-2: 0; SMARCA2 conf: 4; VP16 Luc act: 4

What do the screens show for `Cc1nc2ccccn2c1P(=S)(c1ccccc1)c1ccccc1`?
hcDAF12 agonist: -1; ssDAF-12 act: -1; SMARCA2 act: 0; DAX1 inh-1: 2; hgDAF12 agonist: 2

How did O=C(NCCN1CCC2(CC1)C(=O)NCN2c1ccccc1)c1ccccc1F do in these assays?
hcDAF12 agonist: 0; ssDAF-12 act: -1; SMARCA2 act: 1; DAX1 inh-1: 0; hgDAF12 agonist: 0

What do the screens show for `Nc1ccccc1C(=O)OCC(=O)N1CCc2ccccc21`?
hcDAF12 agonist: 1; ssDAF-12 act: 0; SMARCA2 act: 8.7*; DAX1 inh-1: 2; hgDAF12 agonist: 5; DAX1 inh-2: 0; SMARCA2 conf: 7; VP16 Luc act: 7.5*
